# Target: PDIA5
# Assay: pooled miR-30 sensor sort-seq; sequence = guide strand
# Settings: shRNA
row,Sequence,sensor-assay potency score (higher = more potent)
1,TCAACTTTCATCTTCTTGCACA,-0.596
2,TAGAACATGACCAAGGTGTGTT,0.669
3,TTCTTCTTCAGGGTCTCCCGGA,-0.62
4,TACTGGAACAAGAACCGTCCTT,0.0118

# Target: PDLIM4
# Assay: as above
# Settings: shRNA
row,Sequence,sensor-assay potency score (higher = more potent)
1,TTGTCCATATGGAGATCCCAGG,-1.39
2,TTGGTCTGCCATCTTCTGGCCC,-0.715
3,TGAGCTCTGTGCTCTCACCATT,-1.16
4,AAAGAAGTAACCACGCTGCTTG,0.146
5,TCAGGATCGATGTGGATCCTGT,-1.13
6,TGCACATGAAGCACTCGGGATG,-1.65
7,TTGTGAGGGACTGGAAAGCGAG,-1.61
8,TACACCGCCACCACGTCGTAGC,-0.286
9,AGACAGTGTGAGGTGATCGTGG,-1.1
10,TCGGAGCCCAGGTCGACTCTGC,-1.11
11,TCACTGCACATGAAGCACTCGG,-0.799
12,TAGAGCTTGTCCCGTGCCTTGA,-0.615

# Target: PDP1
# Assay: as above
# Settings: shRNA
row,Sequence,sensor-assay potency score (higher = more potent)
1,TTTTGAAGGTCAATGCTCCATT,-0.4
2,TTGTCATTCAACTGGTCTGGGC,-1.11
3,TTTAAGGATGCTATTGACTTGT,0.228
4,TATTATAGTAGTATCTTTTTAA,-1.01
5,TAGAACTGACATTTTTGCCGTC,0.378
6,TGAAACTGTATTCATTAGCTTT,-0.926
7,TTGAACTGAACTACAATGATTG,-0.787
8,ATGATTGTAATGTCATCTCTGT,0.0872
9,TGCATTTTCAATCTCTAGCAAA,-1.4
10,TTAGGAGGAATAAACTTGGTAT,-0.0779
11,TATTCATTGTCATTCAACTGGT,-0.478
12,TACAACATGAGAATTGAACTGA,1.04

# Target: PDZD4
# Assay: as above
# Settings: shRNA
row,Sequence,sensor-assay potency score (higher = more potent)
1,TTGATCTCCAGGAGCTCACGGT,-0.853
2,TCACTTTGTACTGCTCCTCCGG,-0.937
3,TGTCCTTGTCCGACTTCTCGGG,-0.294
4,TTGCAGGCCAAACTTGCGCAGG,-1.4
5,TCATCCAGGAAGTCATCCCGGT,-0.501
6,TTTGGCTGCAATGCTGTTGGGA,-0.7
7,TTTCAGTTTACGAGCACGCAGC,-0.95
8,TCGTCGGTCGTCATACCGCTGC,-0.818
9,TACACCGTTAATCTGGATGATG,-1.18
10,TTCACTTTCCACTCCATGCGCG,-0.515
11,TCGTCGTCGGTCGTCATACCGC,-1.57
12,TTTTATACAGCTCCACCTCCTC,-1.13

# Reference: the OligoGym collection
